Reference: PubChem BioAssay
Calls of active or inactive are those of the source.

Tests used:
[1] = tested on: PRMT1 (protein arginine N-methyltransferase 1); test: PRMT1 binders on small-molecule microarrays, primary screen, biochemical, small-molecule microarray, 635 nm fluorescence (AID 1088); settings: small-molecule microarray binding, higher = more signal;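 further: binding of Prmt1 protein to compounds spotted on small-molecule microarray slides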
[2] = yeast growth modulation, basal conditions, primary screen, YJM789 clinical isolate, OD600, 24 h (AID 1089);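 further: growth of clinical yeast isolate S. cerevisiae YJM 789 seeded 1000 cells per well; test concentration not given here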; settings: S. cerevisiae YJM789 growth, higher = more signal, called active from +8 up or from −8 down
[3] = fission yeast growth modulation, primary screen, strain 972, OD600, 24 h, no modulator (AID 1090);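 further: basal condition with compound alone and no growth modifier present; test concentration not given here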; settings: S. pombe 972 growth, higher = more signal, called active from +8 up or from −8 down
[4] = S. cerevisiae growth modulation with rapamycin, primary screen, strain BY4716, OD600, 96 h (AID 1091); settings: higher = more signal, called active from +8 up or from −8 down; further: test concentration not given here
[5] = target: Torsin-1A-interacting protein 2 (Homo sapiens) (UniProt Q8NFQ8); test: LULL1 binders on small-molecule microarray, primary screen, cell lysate, human LULL1 lysate, 635/667 nm fluorescence (AID 1092); settings: hLULL1 lysate binding, 635 nm fluorescence, higher = more signal;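 further: probe is lysate of COS7 cells overexpressing human LULL1; score merges per-feature 667 nm fluorescence with signal-to-noise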
[6] = E. coli growth modulation, two-sided OD650, primary screen, E. coli filamentation project, strain DRC41, 24 h (AID 1093); settings: OD650, 24 h, higher = more signal, called active from +8 up or from −8 down;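 further: MC1000 strain lacking acrAB efflux and sulA so SOS filamentation is blocked; test concentration not given here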
[7] = small-molecule microarray binders of probe aLefty2, primary screen, biochemical, biotinylated probe, 635/667 nm fluorescence (AID 1094); settings: higher = more signal;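 further: score merges spot fluorescence near 667 nm with spot signal-to-noise ratio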
[8] = tested on: Noggin (protein binding on small-molecule microarray); test: Noggin binders on small-molecule microarray, primary screen, biochemical, 635/667 nm fluorescence (AID 1095); settings: 635 nm fluorescence, higher = more signal;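 further: score merges 667 nm feature fluorescence with signal to noise over triplicate slides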
[9] = target: Neurogenic locus notch homolog protein 3 (Homo sapiens) (UniProt Q9UM47); test: NOTCH3 binders on small-molecule microarray, primary screen, biochemical, 635/667 nm fluorescence (AID 1096); settings: NOTCH3 binding, 635 nm fluorescence, higher = more signal
[10] = small-molecule microarray binders of probe aEGFR, primary screen, biochemical, biotinylated probe, 635/667 nm fluorescence (AID 1097); settings: higher = more signal;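 further: probe is a biotinylated anti-EGFR antibody binding compounds printed on slides; score combines fluorescence near 667 nm and signal to noise of each spot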

Neurogenic locus notch homolog protein 3 (Homo sapiens), sequence (Q9UM47 whole entry, looked up): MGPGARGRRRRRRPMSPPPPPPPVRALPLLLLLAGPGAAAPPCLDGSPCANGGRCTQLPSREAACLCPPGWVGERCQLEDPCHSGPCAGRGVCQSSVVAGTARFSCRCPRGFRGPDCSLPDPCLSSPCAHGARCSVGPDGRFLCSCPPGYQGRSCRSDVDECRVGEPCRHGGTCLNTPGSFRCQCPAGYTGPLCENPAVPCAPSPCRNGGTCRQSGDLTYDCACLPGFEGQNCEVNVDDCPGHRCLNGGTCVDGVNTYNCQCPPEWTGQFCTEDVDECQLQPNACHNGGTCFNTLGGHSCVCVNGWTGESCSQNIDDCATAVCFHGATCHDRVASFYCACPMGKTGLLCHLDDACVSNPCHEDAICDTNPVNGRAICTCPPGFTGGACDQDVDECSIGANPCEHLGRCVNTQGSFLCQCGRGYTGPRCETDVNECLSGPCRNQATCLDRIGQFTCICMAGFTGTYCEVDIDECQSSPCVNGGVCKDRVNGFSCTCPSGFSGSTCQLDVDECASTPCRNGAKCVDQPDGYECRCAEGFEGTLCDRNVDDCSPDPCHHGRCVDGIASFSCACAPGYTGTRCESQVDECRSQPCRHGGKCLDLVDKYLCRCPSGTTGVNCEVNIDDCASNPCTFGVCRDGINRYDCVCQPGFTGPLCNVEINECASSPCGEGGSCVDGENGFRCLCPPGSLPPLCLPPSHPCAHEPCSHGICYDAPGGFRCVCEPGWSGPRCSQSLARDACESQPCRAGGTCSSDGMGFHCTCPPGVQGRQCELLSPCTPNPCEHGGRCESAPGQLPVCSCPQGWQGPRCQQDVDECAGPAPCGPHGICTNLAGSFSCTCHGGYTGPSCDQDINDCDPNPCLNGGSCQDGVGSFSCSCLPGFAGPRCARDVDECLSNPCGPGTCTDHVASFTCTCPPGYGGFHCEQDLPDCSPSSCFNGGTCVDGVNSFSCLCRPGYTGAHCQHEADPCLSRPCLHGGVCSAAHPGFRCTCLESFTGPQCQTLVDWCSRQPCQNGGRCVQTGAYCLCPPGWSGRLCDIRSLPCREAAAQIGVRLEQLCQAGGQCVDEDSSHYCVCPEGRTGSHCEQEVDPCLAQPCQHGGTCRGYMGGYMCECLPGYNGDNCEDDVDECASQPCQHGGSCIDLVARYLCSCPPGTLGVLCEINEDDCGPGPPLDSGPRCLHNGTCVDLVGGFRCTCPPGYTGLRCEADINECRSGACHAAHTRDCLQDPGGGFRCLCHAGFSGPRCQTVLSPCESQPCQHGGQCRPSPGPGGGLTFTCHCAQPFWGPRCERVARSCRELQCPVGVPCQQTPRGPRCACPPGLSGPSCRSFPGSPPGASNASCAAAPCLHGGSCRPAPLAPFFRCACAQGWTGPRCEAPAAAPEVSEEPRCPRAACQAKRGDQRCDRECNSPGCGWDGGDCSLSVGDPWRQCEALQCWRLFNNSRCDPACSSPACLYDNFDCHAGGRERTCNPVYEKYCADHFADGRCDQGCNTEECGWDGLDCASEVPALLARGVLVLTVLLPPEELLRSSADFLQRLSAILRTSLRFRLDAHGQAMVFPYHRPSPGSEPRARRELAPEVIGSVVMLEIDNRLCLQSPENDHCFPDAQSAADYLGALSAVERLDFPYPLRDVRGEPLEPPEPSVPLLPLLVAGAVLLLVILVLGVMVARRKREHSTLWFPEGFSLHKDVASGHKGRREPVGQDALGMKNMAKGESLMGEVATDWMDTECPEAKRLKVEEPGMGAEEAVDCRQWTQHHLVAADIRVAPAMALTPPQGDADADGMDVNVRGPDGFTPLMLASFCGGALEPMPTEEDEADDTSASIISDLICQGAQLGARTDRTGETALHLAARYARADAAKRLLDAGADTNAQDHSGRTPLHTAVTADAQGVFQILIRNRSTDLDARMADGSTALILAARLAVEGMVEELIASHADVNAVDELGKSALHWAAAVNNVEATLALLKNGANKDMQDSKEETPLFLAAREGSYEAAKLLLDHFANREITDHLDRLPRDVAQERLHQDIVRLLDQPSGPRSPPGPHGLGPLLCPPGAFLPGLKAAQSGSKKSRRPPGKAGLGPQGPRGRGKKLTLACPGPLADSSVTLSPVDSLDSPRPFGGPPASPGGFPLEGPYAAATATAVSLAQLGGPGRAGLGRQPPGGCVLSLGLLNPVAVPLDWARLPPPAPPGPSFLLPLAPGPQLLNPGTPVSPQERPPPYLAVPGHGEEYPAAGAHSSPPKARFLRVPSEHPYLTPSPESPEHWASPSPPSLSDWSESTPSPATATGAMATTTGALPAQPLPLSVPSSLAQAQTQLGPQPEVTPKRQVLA
Torsin-1A-interacting protein 2 (Homo sapiens), sequence (Q8NFQ8 whole entry, looked up): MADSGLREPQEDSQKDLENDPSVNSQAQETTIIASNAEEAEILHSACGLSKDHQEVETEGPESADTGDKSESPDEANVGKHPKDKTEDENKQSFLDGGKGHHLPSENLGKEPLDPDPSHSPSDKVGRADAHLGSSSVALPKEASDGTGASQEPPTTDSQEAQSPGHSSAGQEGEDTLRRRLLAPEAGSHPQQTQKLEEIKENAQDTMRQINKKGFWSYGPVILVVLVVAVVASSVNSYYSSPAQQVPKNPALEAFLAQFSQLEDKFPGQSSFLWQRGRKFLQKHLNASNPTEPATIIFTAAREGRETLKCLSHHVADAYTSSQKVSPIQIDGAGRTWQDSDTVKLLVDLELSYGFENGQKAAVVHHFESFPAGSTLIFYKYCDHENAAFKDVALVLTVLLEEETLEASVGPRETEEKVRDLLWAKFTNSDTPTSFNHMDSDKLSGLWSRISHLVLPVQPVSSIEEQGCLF

SMILES	composite z-score [1]	z-score [2]	z-score [3]	z-score [4]	composite z-score [5]	z-score [6]	composite z-score [7]	composite z-score [8]	composite z-score [9]	composite z-score [10]
CC(C)N1C(=O)c2ccccc2[C@](C)(C(=O)NCCN2CCOCC2)[C@@H]1c1ccc(CO)cc1	1.2	0.608 (inactive)	0.516 (inactive)	0.511 (inactive)	2.37	-0.487 (inactive)	0.0971	0.495	0.1	-0.0152
COC(=O)[C@@]1(Cc2ccccc2)[C@H]2c3cc(C(=O)N4CCCC4)n(Cc4ccc(S(C)(=O)=O)cc4)c3C[C@H]2CN1C(=O)c1ccccc1	0.375	0.527 (inactive)	0.955 (inactive)	0.671 (inactive)	3.56	-0.47 (inactive)	0.0495	0.0689	1.01	0.348
COc1ccc([Si](C)(C)[C@H]2[C@H](CC(=O)N3Cc4ccccc4C[C@H]3CO)O[C@@]3(C(=O)N(Cc4cccc(N5CCC5=O)c4)c4ccccc43)[C@@H]2C)cc1	1.57	-0.441 (inactive)	0.716 (inactive)	1.98 (inactive)	2.26	0.192 (inactive)	-0.12	0.914	1.06	0.0478
O=C(NCCN1CCOCC1)[C@@H]1c2ccccc2C(=O)N(C2CCCCC2)[C@H]1c1ccc(CO)cc1	0.403	-0.166 (inactive)	-0.556 (inactive)	0.0989 (inactive)	2.35	-0.0985 (inactive)	-0.0042	-0.562	-0.565	-0.2
C=C(CCCC)/C(=C/C[C@@H](OC(=O)c1ccncc1)c1ccc(OCCO)cc1)c1cc(C(=O)OC)ccc1OC	1.53	0.594 (inactive)	0.199 (inactive)	0.279 (inactive)	1.66	0.22 (inactive)	-0.166	0.874	0.975	-0.12
COC(=O)C[C@H]1O[C@]2(C(=O)N(C)c3ccccc32)[C@@H](C)[C@@H]1[Si](C)(C)F	1.54	-2.06 (inactive)	-1.29 (inactive)	-0.922 (inactive)	2.24	1.64 (inactive)	-0.168	1.86	0.59	-0.132
C=CCC(OC(C)=O)[C@@H]1[C@@H](N(Cc2ccc(-c3cccc(C(F)(F)F)c3)o2)C(=O)c2ccc(C)cc2)c2cc(OCCCO)ccc2N1C(=O)Cc1ccc2ccccc2c1 (stereo not given in full)	0.0457	0.677 (inactive)	-0.0286 (inactive)	0.303 (inactive)	-0.0958	1.6 (inactive)	-0.0674	-0.408	-0.624	-0.108
COc1cc2c(cc1OC)CN(C(=O)[C@@H]1[C@H]3C(=O)O[C@H](c4ccccc4)[C@H](c4ccccc4)N3[C@H](c3ccccc3OCCO)[C@@]13C(=O)Nc1ccc(C#CCCO)cc13)CC2	1.56	1.47 (inactive)	-1.3 (inactive)	2.22 (inactive)	3.02	1.15 (inactive)	-0.108	0.772	1.08	-0.0624
CC(C)c1ccc(NN2C(C(O)c3ccc(B(O)O)cc3)C=CC3C(=O)N(c4ccccc4)C(=O)C32)cc1 (stereo not given)	0.815	0.0686 (inactive)	-4.4 (inactive)	0.617 (inactive)	2.99	-0.41 (inactive)	0.413	-0.266	1.11	-0.0179
O=C(OCc1ccccc1)C1=CCC2c3[nH]c4ccccc4c3C(=O)C1N2S(=O)(=O)c1ccccc1[N+](=O)[O-] (stereo not given)	1.52	0.802 (inactive)	1.1 (inactive)	7.14 (inactive)	3.57	-0.639 (inactive)	0.0673	0.614	1.03	-0.112
COc1cc2c(cc1OC)CN(C(=O)[C@H]1[C@@H]3C(=O)O[C@@H](c4ccccc4)[C@@H](c4ccccc4)N3[C@@H](c3ccc(O)cc3)[C@]13C(=O)Nc1ccc(C#CCCO)cc13)CC2	1.56	1 (inactive)	-0.0822 (inactive)	1.91 (inactive)	2.44	1.32 (inactive)	-0.145	0.837	0.434	-0.152
CC(C)C[C@@H]1NC(=O)[C@@H]2C[C@H](C(=O)NCc3ccc(F)cc3)[C@H](c3cccc(OCCO)c3)N2C1=O	1.38	-1.84 (inactive)	-0.161 (inactive)	-0.425 (inactive)	2.14	1.64 (inactive)	-0.0674	0.572	0.552	-0.147
COCCOC(=O)N1C(=O)[C@@]2(c3cc(C#CCC(C(=O)OC)C(=O)OC)ccc31)[C@H](c1ccccc1OCCO)N1[C@H](c3ccccc3)[C@H](c3ccccc3)OC(=O)[C@H]1[C@@H]2C(=O)N1CCN(c2ncccn2)CC1	1.54	2.01 (inactive)	2.65 (inactive)	7.01 (inactive)	3.09	0.998 (inactive)	-0.0557	1.28	1.08	0.032
[N-]=[N+]=Nc1ccccc1[C@H]1OC(c2ccc(OCCCO)cc2)=N[C@@]1(CCS(=O)(=O)c1ccccc1)C(N)=O	1.01	-0.268 (inactive)	-2.33 (inactive)	0.372 (inactive)	2.56	1.36 (inactive)	0.24	-0.194	0.42	0.401
CC(C)C(O)C1C=CC2C(=O)N(c3ccccc3)C(=O)C2N1Nc1ccc([N+](=O)[O-])cc1 (stereo not given)	0.118	0.307 (inactive)	0.815 (inactive)	0.834 (inactive)	2.89	0.171 (inactive)	0.0827	-0.0213	0.614	0.117
C=CCN1C(=O)[C@]2(O[C@H](CCn3cc([C@H](O)c4ccccc4)nn3)[C@@H]([Si](C)(C)c3ccc(OC)cc3)[C@@H]2C)c2cc(N3CCC3=O)ccc21	0.942	0.487 (inactive)	0.406 (inactive)	2.47 (inactive)	1.56	1.28 (inactive)	-0.0397	1.82	0.803	-0.154
[N-]=[N+]=Nc1ccccc1[C@@H]1OC(c2ccc(OCCCO)cc2)=N[C@]1(Cc1ccccc1)C(=O)N1CCOCC1	1.56	0.785 (inactive)	-1.26 (inactive)	1.85 (inactive)	3.22	0.301 (inactive)	0.225	0.328	1.1	0.276
C=CCNC(=O)[C@@H]1[C@H]2C(=O)O[C@H](c3ccccc3)[C@H](c3ccccc3)N2[C@H](c2ccc(OCCO)cc2)[C@@]12C(=O)Nc1ccc(C#CCC(C(=O)OC)C(=O)OC)cc12	1.53	1.87 (inactive)	2.03 (inactive)	3.83 (inactive)	3.04	1.92 (inactive)	0.0869	1.31	0.981	-0.0466
COC(=O)[C@H](Cc1ccccc1)N[C@@H](/C=C/C1CC1)[C@H](O)Cc1ccccc1	0.136	-0.701 (inactive)	-7.84 (inactive)	-0.581 (inactive)	0.521	-0.296 (inactive)	-0.127	-0.327	-0.505	-0.218
Cc1ccccc1C(O)C1C=CC2C(=O)N(c3ccccc3)C(=O)C2N1Nc1ccc(C(C)C)cc1 (stereo not given)	1.13	1.38 (inactive)	0.0135 (inactive)	0.798 (inactive)	2.3	-1.89 (inactive)	-0.0675	-0.0693	1.07	0.0461
CCCC#C[Si](O[C@H](CC)c1cn(Cc2cccc(Cl)c2)nn1)(C(C)C)C(C)C	0.756	-1.19 (inactive)	-9.34 (active)	-1.52 (inactive)	1.91	1.5 (inactive)	-0.0068	0.476	1.13	0.252
